Experimental data published in PubChem BioAssay (EPA / NIEHS).
Active and inactive are the calls of the source. The calls were made as follows: active = hit-call score of the fitted dose curve at least 0.9, where 1 is the maximum; inactive = score below 0.9.

Tests used:
[1] = read-out: Interleukin-1 alpha (IL1a), IL1A (gene 3552); experiment: BSK_KF3CT_IL1a: BioMAP Diversity Plus: KF3CT Assay for Interleukin-1 alpha (IL1a) Biomarker Activity (AID 2283070); settings: primary human keratinocytes with fibroblasts; actives raise or lower the signal
Outline: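 Readout is IL-1a level by ELISA, compared bidirectionally with DMSO as baseline. Cells: human keratinocytes co-cultured with foreskin fibroblasts, harvested 24 h post-dose.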

[2] = read-out: Transforming growth factor beta 1 (TGFb1), TGFB1 (gene 7040); experiment: BSK_KF3CT_TGFb1: BioMAP Diversity Plus: KF3CT Assay for Transforming growth factor beta 1 (TGFb1) Biomarker Activity (AID 2283072); settings: primary human keratinocytes with fibroblasts; actives raise or lower the signal
Outline: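 ELISA quantifies TGF-b1 at 24 h post-dose in a primary human skin co-culture of keratinocytes and fibroblasts, with gain or loss judged against DMSO. Parallel SRB total-protein staining flags overt cytotoxicity.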

[3] = read-out: C-C motif chemokine 2 (Homo sapiens) (UniProt P13500); experiment: BSK_KF3CT_MCP1: BioMAP Diversity Plus: KF3CT Assay for Monocyte Chemoattractant Protein 1 (MCP1/CCL2) Biomarker Activity (AID 2283073); settings: primary human keratinocytes with fibroblasts; actives raise or lower the signal
Outline: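 KF3CT skin co-culture (keratinocytes/foreskin fibroblasts), 24 h post-dose; MCP-1 by ELISA; gain/loss of signal fit bidirectionally vs DMSO baseline.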

[4] = read-out: Matrix Metallopeptidase 9 (MMP9), MMP9 (gene 4318); experiment: BSK_KF3CT_MMP9: BioMAP Diversity Plus: KF3CT Assay for Matrix Metallopeptidase 9 (MMP9) Biomarker Activity (AID 2283074); settings: primary human keratinocytes with fibroblasts; actives raise or lower the signal;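 as to AC50: MMP9 protein level quantified by ELISA in the co-culture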
Outline: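 Values come from bidirectional fitting relative to DMSO of MMP-9 levels, which were measured by ELISA. Measurements were taken 24 h after chemical dosing of a keratinocyte and foreskin fibroblast co-culture.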

[5] = read-out: urokinase plasminogen activator (uPA), PLAU (gene 5328); experiment: BSK_KF3CT_uPA: BioMAP Diversity Plus: KF3CT Assay for urokinase plasminogen activator (uPA) Biomarker Activity (AID 2283075); settings: primary human keratinocytes with fibroblasts; actives raise or lower the signal
Outline: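 Values derive from bidirectional fitting against DMSO controls. Keratinocyte/foreskin fibroblast co-cultures received chemical; 24 h later uPA was detected by ELISA, with SRB total-protein staining in parallel wells for overt cytotoxicity.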

CD40, CD40 (gene 958) [6] = experiment: BSK_LPS_CD40: BioMAP Diversity Plus: LPS Assay for CD40 Biomarker Activity (AID 2283076); settings: primary human HUVEC with PBMC; actives raise or lower the signal
Outline: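 ELISA readout of CD40 in HUVEC/PBMC co-culture (BSK_LPS system), 24 h post-dosing; bidirectional curve fit, DMSO baseline; parallel SRB total-protein staining for cytotoxicity.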

[7] = read-out: E-selectin (Homo sapiens) (UniProt P16581); experiment: BSK_LPS_Eselectin: BioMAP Diversity Plus: LPS Assay for Eselectin Biomarker Activity (AID 2283077); settings: primary human HUVEC with PBMC; actives raise or lower the signal
Outline: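 ELISA readout of E-selectin, 24 h post-dose, HUVEC + PBMC co-culture (LPS system). Gain or loss of signal vs DMSO baseline, bidirectional fit.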

[8] = read-out: Interleukin-8 (IL8), CXCL8 (gene 3576); experiment: BSK_LPS_IL8: BioMAP Diversity Plus: LPS Assay for Interleukin-8 (IL8) Biomarker Activity (AID 2283078); settings: primary human HUVEC with PBMC; actives raise or lower the signal
Outline: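 HUVEC + PBMC co-culture, LPS-activated; test chemicals dosed, IL-8 read by ELISA at 24 h. Bidirectional curve fit vs DMSO baseline (gain or loss of signal).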

[9] = BSK_LPS_SRB: Viability Assessment in the BioMAP Diversity Plus: LPS Assay (AID 2283079); settings: primary human HUVEC with PBMC;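 also: total protein by sulforhodamine B absorbance as a cytotoxicity measure; measured one day after compound addition; fitted in both directions against DMSO so loss or gain of signal counts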
Outline: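 HUVEC + PBMC co-culture, LPS-stimulated; compound 24 h. 10% TCA fix, 0.1% SRB stain, A560. Bidirectional fit vs DMSO.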

[10] = read-out: Interleukin-1 alpha (IL1a), IL1A (gene 3552); experiment: BSK_LPS_IL1a: BioMAP Diversity Plus: LPS Assay for Interleukin-1 alpha (IL1a) Biomarker Activity (AID 2283080); settings: primary human HUVEC with PBMC; actives raise or lower the signal
Outline: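 HUVEC/PBMC co-culture, LPS system; 24 h after dosing; IL-1a by ELISA; gain or loss of signal fitted bidirectionally vs DMSO baseline.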

[11] = BSK_LPS_PGE2: BioMAP Diversity Plus: LPS Assay for Prostaglandin E2 (PGE2) Biomarker Activity (AID 2283082); settings: primary human HUVEC with PBMC; actives raise or lower the signal
Outline: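 PGE2 release measured by ELISA in an LPS-activated co-culture of human umbilical vein endothelial cells and peripheral blood mononuclear cells, read at 24 h post-dosing. DMSO served as baseline for bidirectional curve fitting.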

[12] = read-out: Macrophage colony-stimulating factor (MCSF), CSF1 (gene 1435); experiment: BSK_LPS_MCSF: BioMAP Diversity Plus: LPS Assay for Macrophage colony-stimulating factor (MCSF) Biomarker Activity (AID 2283083); settings: primary human HUVEC with PBMC; actives raise or lower the signal
Outline: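 HUVEC + PBMC co-culture (human primary), 24 h post-dose; M-CSF by ELISA; gain/loss of signal fitted bidirectionally vs DMSO baseline.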

[13] = read-out: Tissue Factor, F3 (gene 2152); experiment: BSK_LPS_TissueFactor: BioMAP Diversity Plus: LPS Assay for Tissue Factor Biomarker Activity (AID 2283084); settings: primary human HUVEC with PBMC; actives raise or lower the signal
Outline: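 HUVEC/PBMC co-culture, LPS-activated; CD142 ELISA read 24 h post-dose; bidirectional curve fit vs DMSO negative control.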

[14] = read-out: Tumor necrosis factor (Homo sapiens) (UniProt P01375); experiment: BSK_LPS_TNFa: BioMAP Diversity Plus: LPS Assay for Tumour Necrosis Factor alpha (TNFa) Biomarker Activity (AID 2283085); settings: primary human HUVEC with PBMC; actives raise or lower the signal;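 as to AC50: TNFa protein level quantified by ELISA in the co-culture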
Outline: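 TNFa was quantified by ELISA in LPS-activated co-cultures of human endothelial cells and PBMC, 24 h post-dosing. Both increases and decreases versus DMSO were fitted.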

[15] = read-out: Vascular cell adhesion molecule 1 (VCAM1), VCAM1 (gene 7412); experiment: BSK_LPS_VCAM1: BioMAP Diversity Plus: LPS Assay for Vascular cell adhesion molecule 1 (VCAM1) Biomarker Activity (AID 2283086); settings: primary human HUVEC with PBMC; actives raise or lower the signal
Outline: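 VCAM-1 quantified by ELISA in an LPS-activated co-culture of human endothelial cells and peripheral blood mononuclear cells, read 24 h post-treatment. Fitted in both directions versus DMSO; parallel SRB staining flags overt cytotoxicity.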

CD38, CD38 (gene 952) = experiment: BSK_SAg_CD38: BioMAP Diversity Plus: SAg Assay for CD38 Biomarker Activity (AID 2283087); settings: primary human HUVEC with PBMC; actives raise or lower the signal
Outline: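 CD38 quantified by ELISA (fluorescence) in a superantigen-activated endothelial cell–PBMC co-culture at 24 h post-dose. Activity fitted in both directions relative to DMSO; parallel SRB and Alamar Blue cytotoxicity read-outs.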

CD40, CD40 (gene 958) [16] = experiment: BSK_SAg_CD40: BioMAP Diversity Plus: SAg Assay for CD40 Biomarker Activity (AID 2283088); settings: primary human HUVEC with PBMC; actives raise or lower the signal
Outline: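 HUVEC/PBMC co-culture, 24 h post-dose; CD40 by ELISA, fluorescence intensity; bidirectional fit vs DMSO negative control.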

CD69, CD69 (gene 969) = experiment: BSK_SAg_CD69: BioMAP Diversity Plus: SAg Assay for CD69 Biomarker Activity (AID 2283089); settings: primary human HUVEC with PBMC; actives raise or lower the signal;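 as to AC50: cell surface CD69 protein quantified by ELISA with fluorescence detection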
Outline: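 Primary human vascular co-culture (umbilical vein endothelium with peripheral blood mononuclear cells) exposed to test chemical for 24 h. CD69 levels quantified by fluorescence ELISA; DMSO served as negative control for bidirectional fitting.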

[17] = read-out: Monocyte Chemoattractant Protein-1 (MCP1), CCL2 (gene 6347); experiment: BSK_LPS_MCP1: BioMAP Diversity Plus: LPS Assay for Monocyte Chemoattractant Protein-1 (MCP1) Biomarker Activity (AID 2283081); settings: primary human HUVEC with PBMC; actives raise or lower the signal
Outline: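 ELISA read-out of MCP-1 after 24 h chemical dosing of a human umbilical vein endothelial cell/peripheral blood mononuclear cell co-culture stimulated with LPS. Gain or loss of signal fitted relative to DMSO controls.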

Chain of Tumor necrosis factor (Homo sapiens) (P01375 whole entry, looked up): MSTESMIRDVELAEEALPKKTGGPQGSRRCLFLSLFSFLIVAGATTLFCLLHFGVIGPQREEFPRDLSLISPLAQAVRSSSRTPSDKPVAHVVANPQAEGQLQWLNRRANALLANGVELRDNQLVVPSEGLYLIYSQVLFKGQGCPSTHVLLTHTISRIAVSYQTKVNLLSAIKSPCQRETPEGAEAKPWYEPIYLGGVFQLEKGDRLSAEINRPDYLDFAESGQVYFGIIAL
Chain of E-selectin (Homo sapiens) (P16581 whole entry, looked up): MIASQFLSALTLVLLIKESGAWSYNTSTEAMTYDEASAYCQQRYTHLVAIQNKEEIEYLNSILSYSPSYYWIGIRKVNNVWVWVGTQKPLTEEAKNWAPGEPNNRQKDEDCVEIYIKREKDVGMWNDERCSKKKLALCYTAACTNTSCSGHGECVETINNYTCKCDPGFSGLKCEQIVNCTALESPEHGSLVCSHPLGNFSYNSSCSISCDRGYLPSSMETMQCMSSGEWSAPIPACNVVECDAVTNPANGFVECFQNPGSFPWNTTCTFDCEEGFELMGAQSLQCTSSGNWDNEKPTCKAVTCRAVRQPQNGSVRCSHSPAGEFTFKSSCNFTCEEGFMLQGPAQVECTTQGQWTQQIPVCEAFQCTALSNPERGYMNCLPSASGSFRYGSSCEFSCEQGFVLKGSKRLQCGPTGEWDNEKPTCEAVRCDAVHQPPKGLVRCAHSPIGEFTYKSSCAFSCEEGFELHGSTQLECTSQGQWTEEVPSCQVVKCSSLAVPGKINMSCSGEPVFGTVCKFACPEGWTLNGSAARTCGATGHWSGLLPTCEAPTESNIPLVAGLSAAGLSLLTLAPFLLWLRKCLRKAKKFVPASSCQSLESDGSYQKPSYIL

Cc1nccn1-c1ccc(Sc2cccc(C3(C(N)=O)CCOCC3)c2)cc1
outcome [1]: inactive | outcome [2]: inactive | outcome [3]: inactive | AC50 [4]: 20 µM (active) | outcome [5]: inactive | outcome (CD40, CD40 (gene 958) [6]): inactive | outcome [7]: inactive | outcome [8]: inactive | outcome [9]: inactive | outcome [10]: inactive | outcome [11]: inactive | outcome [12]: inactive | outcome [13]: inactive | outcome [14]: inactive | AC50 [15]: 6.8 µM (active) | AC50 (CD38, CD38 (gene 952)): 5.57 µM (active) | AC50 (CD40, CD40 (gene 958) [16]): 4.56 µM (active) | AC50 (CD69, CD69 (gene 969)): 6.87 µM (active)

O=C(O)[C@H](O)[C@@H](O)C(=O)O
outcome [1]: inactive | outcome [2]: inactive | outcome [3]: inactive | outcome [4]: inactive | outcome [5]: inactive | outcome (CD40, CD40 (gene 958) [6]): inactive | outcome [7]: inactive | outcome [8]: inactive | outcome [9]: inactive | outcome [17]: inactive | outcome [11]: inactive | outcome [12]: inactive | outcome [13]: inactive | outcome [14]: inactive | outcome [15]: inactive | outcome (CD38, CD38 (gene 952)): inactive | outcome (CD40, CD40 (gene 958) [16]): inactive | outcome (CD69, CD69 (gene 969)): inactive

CCCCCCCC1CCC(=O)O1 (stereo not given)
outcome [1]: inactive | outcome [2]: inactive | outcome [3]: inactive | outcome [4]: inactive | outcome [5]: inactive | outcome (CD40, CD40 (gene 958) [6]): inactive | outcome [7]: inactive | outcome [8]: inactive | outcome [9]: inactive | outcome [11]: inactive | outcome [12]: inactive | outcome [13]: inactive | outcome [14]: inactive | outcome [15]: inactive | outcome (CD38, CD38 (gene 952)): inactive | outcome (CD40, CD40 (gene 958) [16]): inactive | outcome (CD69, CD69 (gene 969)): inactive

CCCCOC(=O)c1ccccc1
outcome [1]: inactive | outcome [2]: inactive | outcome [3]: inactive | outcome [4]: inactive | outcome [5]: inactive | outcome (CD40, CD40 (gene 958) [6]): inactive | outcome [7]: inactive | outcome [8]: inactive | outcome [9]: inactive | outcome [11]: inactive | outcome [12]: inactive | outcome [13]: inactive | outcome [14]: inactive | outcome [15]: inactive | outcome (CD38, CD38 (gene 952)): inactive | outcome (CD40, CD40 (gene 958) [16]): inactive | outcome (CD69, CD69 (gene 969)): inactive

CCCCCOC(C)=O
outcome [1]: inactive | outcome [2]: inactive | outcome [3]: inactive | outcome [4]: inactive | outcome [5]: inactive | outcome (CD40, CD40 (gene 958) [6]): inactive | outcome [7]: inactive | outcome [8]: inactive | outcome [9]: inactive | outcome [10]: inactive | outcome [11]: inactive | outcome [12]: inactive | outcome [13]: inactive | AC50 [14]: 10.1 µM (active) | outcome [15]: inactive | outcome (CD38, CD38 (gene 952)): inactive | outcome (CD40, CD40 (gene 958) [16]): inactive | outcome (CD69, CD69 (gene 969)): inactive

CC(=O)c1ccccc1
outcome [1]: inactive | outcome [2]: inactive | outcome [3]: inactive | outcome [4]: inactive | outcome [5]: inactive | outcome (CD40, CD40 (gene 958) [6]): inactive | outcome [7]: inactive | outcome [8]: inactive | outcome [9]: inactive | outcome [11]: inactive | outcome [12]: inactive | outcome [13]: inactive | outcome [14]: inactive | outcome [15]: inactive | outcome (CD38, CD38 (gene 952)): inactive | outcome (CD40, CD40 (gene 958) [16]): inactive | outcome (CD69, CD69 (gene 969)): inactive
